Data on eight compounds can be found in PubChem BioAssay.

Each structure is given as a SMILES string. Values joined by “and” are separate entries in the source; they are usually repeats but may differ in a detail not shown here. Identical values can stand only once. Inconclusive results are not listed. For some assays here: Entries with a potency or affinity are not part of this list. Active and inactive are the calls of the source.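 Rule for the calls, unless noted: active = at least 20% inhibition of 6-phosphogluconate dehydrogenase activity; inactive = the rest.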

A short description of test [1]: liver-stage malaria parasite growth inhibition, primary screen, cell-based, HepG2, luciferase luminescence, HepG2 viability (AID 624349; in the data active = parasite load remaining mostly below about 12%, no sharp cut-off; inactive = mostly above about 10%;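 note: 100% = mean of DMSO negative control wells on the same plate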). As to conditions: P. berghei liver stage in HepG2, luciferase luminescence, concentration not given here; parasite load remaining: stronger effect = lower value; viability: measured here: HepG2 viability without parasites.
In test [2] the target is 6-phosphogluconate dehydrogenase, decarboxylating (Homo sapiens) (UniProt P52209). Put plainly: 6PGD enzyme inhibitors, primary screen, biochemical, human, recombinant enzyme, NADPH absorbance (AID 1159550). The note with it: recombinant 6PGD, NADPH absorbance 341 nm; at 10 µM; stronger effect = higher value.
Chain of 6-phosphogluconate dehydrogenase, decarboxylating (Homo sapiens) (P52209 whole entry, looked up): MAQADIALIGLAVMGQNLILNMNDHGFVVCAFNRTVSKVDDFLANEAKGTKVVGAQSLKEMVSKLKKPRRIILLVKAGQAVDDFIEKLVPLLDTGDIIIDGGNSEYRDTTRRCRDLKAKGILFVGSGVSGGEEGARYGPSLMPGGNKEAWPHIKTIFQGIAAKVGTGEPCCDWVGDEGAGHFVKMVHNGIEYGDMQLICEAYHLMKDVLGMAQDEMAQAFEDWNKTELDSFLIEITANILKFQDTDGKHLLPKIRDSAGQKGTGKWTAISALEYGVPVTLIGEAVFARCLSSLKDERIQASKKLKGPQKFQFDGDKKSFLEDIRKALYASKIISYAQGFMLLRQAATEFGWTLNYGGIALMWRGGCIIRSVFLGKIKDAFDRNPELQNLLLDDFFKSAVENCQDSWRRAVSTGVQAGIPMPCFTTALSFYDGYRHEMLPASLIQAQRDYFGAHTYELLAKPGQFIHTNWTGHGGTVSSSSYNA
The nature of test [3]: sensitizers of A549 cells to miR-34 induction, primary screen, imaging, A549 dox-inducible miR-34, nuclei and caspase counts (AID 1347080;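 active = compounds whose cell count with miR-34 switched on is under 0.7 times the count with it off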). The note with it: A549 miR-34 inducible, Hoechst nuclei count, 48 h.
The target in test [4] is NAD(+) hydrolase SARM1 (Homo sapiens) (UniProt Q6SZW1). Briefly: SARM1 TIR NADase inhibitors, cell lysate, NAD-Glo luminescence (AID 1508614;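 active = compound whose remaining NAD level is above about 45 nM, limit read from the data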;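 note: higher remaining NAD means stronger inhibition of SARM1 NADase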). The note with it: SAM-TIR HEK293T lysate NADase, at 1 µM, stronger effect = higher value.
Chain of NAD(+) hydrolase SARM1 (Homo sapiens) (Q6SZW1 whole entry, looked up, the tested form may be a part): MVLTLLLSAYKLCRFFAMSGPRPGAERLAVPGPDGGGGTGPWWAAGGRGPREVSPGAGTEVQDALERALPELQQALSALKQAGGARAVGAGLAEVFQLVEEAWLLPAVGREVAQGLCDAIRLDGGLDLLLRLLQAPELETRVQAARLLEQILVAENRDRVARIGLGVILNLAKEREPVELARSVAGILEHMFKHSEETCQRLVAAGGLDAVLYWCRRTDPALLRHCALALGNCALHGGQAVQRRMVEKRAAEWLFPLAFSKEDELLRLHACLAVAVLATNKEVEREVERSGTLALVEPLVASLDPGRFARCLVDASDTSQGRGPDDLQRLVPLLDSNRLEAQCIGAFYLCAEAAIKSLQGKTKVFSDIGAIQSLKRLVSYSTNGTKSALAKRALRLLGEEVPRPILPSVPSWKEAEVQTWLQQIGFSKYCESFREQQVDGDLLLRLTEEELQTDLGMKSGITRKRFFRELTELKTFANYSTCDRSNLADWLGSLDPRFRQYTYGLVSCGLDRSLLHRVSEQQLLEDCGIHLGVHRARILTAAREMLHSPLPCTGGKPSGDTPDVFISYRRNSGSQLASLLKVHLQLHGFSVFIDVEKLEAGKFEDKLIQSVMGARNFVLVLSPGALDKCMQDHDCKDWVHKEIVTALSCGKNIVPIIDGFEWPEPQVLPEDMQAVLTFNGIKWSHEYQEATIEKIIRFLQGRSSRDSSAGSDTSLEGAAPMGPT
In test [5] the target is Mitogen-activated protein kinase 7 (Homo sapiens) (UniProt Q13164). Put plainly: ERK5 transactivation activators in reporter cells, primary screen, cell-based, HTS (AID 1508626;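 active = luciferase signal above three times the same-plate solvent-only control wells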;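 note: luciferase driven by Gal4-ERK5 fusion binding five Gal4 sites before minimal TATA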). The note with it: HeLa Gal4-ERK5 transactivation, 18 h, at 5 µM, stronger effect = higher value.
Chain of Mitogen-activated protein kinase 7 (Homo sapiens) (Q13164 whole entry, looked up, the tested form may be a part): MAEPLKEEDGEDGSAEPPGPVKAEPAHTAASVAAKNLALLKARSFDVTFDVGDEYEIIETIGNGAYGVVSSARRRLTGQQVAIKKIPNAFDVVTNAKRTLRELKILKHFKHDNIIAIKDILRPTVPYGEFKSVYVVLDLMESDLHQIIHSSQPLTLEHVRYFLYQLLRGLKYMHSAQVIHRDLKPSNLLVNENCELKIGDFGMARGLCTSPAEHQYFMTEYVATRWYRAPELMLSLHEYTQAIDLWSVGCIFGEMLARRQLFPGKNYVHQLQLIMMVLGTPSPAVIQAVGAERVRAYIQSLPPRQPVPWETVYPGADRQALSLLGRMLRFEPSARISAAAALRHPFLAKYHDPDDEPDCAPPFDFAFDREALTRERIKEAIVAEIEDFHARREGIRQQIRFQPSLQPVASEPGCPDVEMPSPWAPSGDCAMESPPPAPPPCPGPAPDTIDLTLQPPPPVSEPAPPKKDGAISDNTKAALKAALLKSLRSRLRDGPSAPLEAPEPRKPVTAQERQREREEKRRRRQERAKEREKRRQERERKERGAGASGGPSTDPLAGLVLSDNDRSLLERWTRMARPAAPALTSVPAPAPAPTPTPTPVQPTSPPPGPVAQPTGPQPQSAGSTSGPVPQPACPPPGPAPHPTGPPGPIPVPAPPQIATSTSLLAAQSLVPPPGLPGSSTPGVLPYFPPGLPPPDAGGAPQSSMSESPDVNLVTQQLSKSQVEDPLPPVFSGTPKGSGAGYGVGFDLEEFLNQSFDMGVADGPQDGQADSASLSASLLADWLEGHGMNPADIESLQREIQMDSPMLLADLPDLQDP
Test [6] in a line: polyglutamine-triggered caspase-3 activation inhibitors, cell-based (AID 1583). As to conditions: polyglutamine-induced caspase-3 activation, cell assay; stronger effect = higher value;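 tested at 10 µM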.
Test [7] in a line: suppressors of polyQ aggregation in yeast, 75Q-TubU reporter (AID 1593). As to conditions: Yeast 75Q polyglutamine aggregation reporter.
The nature of test [8]: rescue of polyQ-huntingtin neuronal dysfunction in worms, whole organism, C. elegans mechanosensory neurons, N-terminal huntingtin (AID 1599). The note with it: touch response, stronger effect = higher value.
The nature of test [9]: inhibitors of mitochondrial cytochrome c release, biochemical, purified mitochondria (AID 1603).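 Note: mouse liver mitochondria challenged with calcium chloride; signal normalized to the plate average as 100%.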 As to conditions: stronger effect = lower value.
The nature of test [10]: inhibitors of polyQ protein aggregation (AID 1604). The note with it: polyglutamine-induced protein aggregation inhibition assay; stronger effect = higher value; tested at 2.5 µM.
Test [11] can be described thus: enhancers of glutamate uptake in motor neurons, MN-1 cell line (AID 1612).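 Note: tested at 1 µM final; 0% = mean of DMSO vehicle wells on each plate; positive means more glutamate uptake than control and negative means less.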 As to conditions: MN-1 motor neuron cells, stronger effect = higher value.
A short description of test [12]: suppressors of polyglutamine aggregation in yeast, 75Q-TubH (AID 1616). The note with it: S. cerevisiae 75Q-TubH polyglutamine aggregation suppression; stronger effect = higher value.
The nature of test [13]: survival rescue of mitochondrial mutant cells in low glucose, primary screen, MELAS cybrids, Rieske KO mouse fibroblasts, CellTiter-Glo (AID 1508586;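 active = mean z-score across replicates of 1.96 or higher in either the MELAS or the Rieske mutant cell line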;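 note: z relative to plate mean and SD of compound and empty wells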). (In ATP-based viability assays light output follows the ATP content of the culture.)
Test [14] can be described thus: viability rescue of complex I mutant cybrids, primary screen, cell-based, galactose medium, ATP luminescence (AID 1645843;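 active = z-score of at least 1.8 in each of two replicates, scored against plate mean and spread of sample wells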;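 note: positive z means more ATP and so rescue of galactose-driven cybrid death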). As to conditions: complex I mutant cybrid cells, 72 h, stronger effect = higher value.
A short description of test [15]: growth inhibition of DIPG glioma cells, dose response, cell-based, JHH-DIPG-1, MIPE4.0, CellTiter-Glo, qHTS (AID 1347062; cut-off not given, nearly all actives have AC50 up to about 27 µM). As to conditions: JHH-DIPG-1 viability, CellTiter-Glo ATP luminescence.
Setting [16] is: stronger effect = lower value, cell number ratio, induced over uninduced.
[17] abbreviates: measured here: relative caspase fold change +Dox/-Dox.
Where [18] appears, read: measured here: total cells with miR-34 induction, stronger effect = lower value.
The mark [19] stands for this setting: measured here: total cells without miR-34 induction.
The mark [20] stands for this setting: MELAS cybrid survival, CellTiter-Glo 48 h, stronger effect = higher value.
Setting [21] is: Rieske KO mouse fibroblast survival, CellTiter-Glo 72 h.

As a reminder, the viability is a read-out of living cells in per cent, often relative to untreated cells. By inhibition is commonly meant the drop in the measured response relative to a control, in per cent. Turning to `C=C1CC[C@H](O)C/C1=C/C=C1\CCC[C@]2(C)[C@@H]([C@H](C)/C=C/[C@H](C)C(C)C)CC[C@@H]12`, in [1], the parasite load remaining was 50.6% (inactive). In addition, the viability in test [1] came out at 130%. Besides, the inhibition in test [2] is 12.3% (inactive). For the same compound, the fold change in test [3] (setting [16]) is 0.934 (inactive); in test [3] (setting [17]), 1.53. Also, the cell count in test [3] (setting [18]) is 7580; in test [3] (setting [19]), 8110. Besides, the remaining NAD in test [4] is 10 nM (inactive). Further, the luciferase signal in [5] is 144 AU (inactive).
For `NCCCCCCNS(=O)(=O)c1cccc2c(Cl)cccc12`, the inhibition was -15.2% and 22.6% and 2.95% in [6]; 8.63% (inactive) in test [2]. Also, in [7], the score is 1.04 and 1.62 and 0.88. In addition, the rescue above control in [8] was 4.12 and -5.26 and -2.52. In addition, the cytochrome c release ratio in test [9] is 1.16 and 0.95 and 1.09. Moreover, the inhibition of aggregation in [10] is 51% and 55.6% and 36.6%. In test [11], the glutamate uptake change is 18.7% and -10.2% and 14.1%. The aggregation suppression score in test [12] is 0.802 and 0.897 and 0.965. Besides, the fold change in [3] (setting [16]) was 0.955 (inactive); in [3] (setting [17]) it was 0.859. Besides, the cell count in test [3] (setting [18]) amounted to 4060; in [3] (setting [19]) it was 4250.
In the case of `CCOc1ccc2c(c1)C(C)=CC(C)(C)N2`, the inhibition in [6] is 14.7%; in test [2] it was 17.3% (inactive). In addition, in test [7], the score was 0.77. The same compound gave a rescue above control in test [8] of 5.1. Also, the cytochrome c release ratio in test [9] stood at 0.79. For the same compound, the inhibition of aggregation in test [10] came out at 25.8%. In addition, the glutamate uptake change in test [11] came out at 23.6%. The aggregation suppression score in test [12] is 0.616. Moreover, the parasite load remaining in test [1] was 29.9% (inactive). Besides, the viability in test [1] was found to be 95.9%. Besides, the fold change was 0.841 (inactive) in test [3] (setting [16]) and 1.09 in test [3] (setting [17]). The cell count in test [3] (setting [18]) worked out at 8590; in [3] (setting [19]), 10200. The values for the z-score in test [13] (setting [20]) and in [13] (setting [21]) were 1.71 (inactive) and 0.609, respectively. The luciferase signal in test [5] was 48 AU (inactive).
Regarding `C[C@@H]1C(=O)O[C@H]2C[C@@]34[C@H]5C[C@@H](C(C)(C)C)[C@]36[C@@H](OC(=O)[C@@H]6O)O[C@@]4(C(=O)O5)[C@]21O`, the parasite load remaining in [1] was 48.8% (inactive). The viability in test [1] is 110%. Also, the inhibition in test [2] was 0.379% (inactive). Moreover, the results for the fold change in [3] (setting [16]) and in [3] (setting [17]) were 0.95 (inactive) and 1.75, respectively. The cell count in test [3] (setting [18]) is 10300; in test [3] (setting [19]) it was 10800. For the same compound, the z-score is 0.0275 (inactive) in [13] (setting [20]), -1.08 in [13] (setting [21]) and 0.435 (inactive) in [14].
On to `CO/N=C(\C(=O)N[C@@H]1C(=O)N2C(C(=O)OCOC(=O)C(C)(C)C)=C(/C=C\c3scnc3C)CS[C@H]12)c1csc(N)n1`, for which the inhibition in [2] is -4.41% (inactive). The compound was called inactive in test [15]. Also, the remaining NAD in test [4] was 10 nM (inactive).
Turning to `CC(=O)N[C@@H](Cc1ccccc1)C(=O)O`, in test [2], the inhibition was -1.76% (inactive). In addition, the values for the fold change in [3] (setting [16]) and in [3] (setting [17]) were 0.922 (inactive) and 1.14, respectively. Further, the figures for the cell count in test [3] (setting [18]) and in [3] (setting [19]) were 8280 and 8980, respectively.
For `COc1ccc(C(Cl)=C(c2ccc(OC)cc2)c2ccc(OC)cc2)cc1`, the parasite load remaining in [1] was 9.26% (inactive) and 45.4% (inactive) and 50.6% (inactive). The viability in [1] is 85.2% and 70.2% and 89.6%. The inhibition in test [2] is 7.15% (inactive). The fold change in test [3] (setting [16]) is 0.946 (inactive) and 0.925 (inactive); in test [3] (setting [17]), 1.03 and 1.43. Moreover, the cell count was 9940 and 11400 in [3] (setting [18]); 10500 and 12300 in test [3] (setting [19]). Also, the values for the z-score in test [13] (setting [20]) and in [13] (setting [21]) were 0.437 (inactive) and 0.0944, respectively. The luciferase signal in test [5] was 40 AU (inactive).
Take `C=C[C@H]1CN2CCC1C[C@@H]2[C@@H](O)c1ccnc2ccc(OC)cc12` (some centres undefined): the parasite load remaining in test [1] is 28.6% (inactive). The viability in test [1] came out at 94.6%. In test [2], the inhibition is -0.543% (inactive). Further, the results for the fold change in test [3] (setting [16]) and in test [3] (setting [17]) were 1.07 (inactive) and 1.29, respectively. Also, the cell count in test [3] (setting [18]) came to 9920; in test [3] (setting [19]), 9300. Further, the z-score in test [14] is -1.04 (inactive).
